Out of some 48,000 compounds screened, about 13,000 (27%) showed an effect of 50% or more. This is one part of the list.
These compounds were tested on Wolbachia pipientis (assay: Anti-Wolbachia Cell-Based Screen). Details: 5 µM.
Format: functional
Design: scale not given: in the data most compounds retested in dose-response had high values

Structure (SMILES) | Percent Effect
Cc1c(C(=O)N2CCC(O)(CN(C)C)C2)c2cc(O)ccc2n1C (stereo not given) | -4.838%
CCc1c(C)nn(CCNC(=O)Cc2csc(C)n2)c1C | -26.69%
CC(C)N(C)Cc1cnc2n1CCN(C(=O)Cc1ccsc1)C2.O=C(O)C(F)(F)F | 75.58%
Cc1cc(-c2cnc(N3CCCC3)nc2-c2ccc(C)s2)on1 | 81.04%
COc1ccc(Br)cc1CCC(=O)N1CCSCC1 | -8.265%
COc1ccccc1C(=O)N(C)Cc1nnc2ccccn12 | 155.2%
Cc1noc(C)c1CN1CCN(C(C)c2nc(C3CC3)no2)CC1 (stereo not given) | 133.7%
Cc1occc1C(=O)N1CCC2(CCCN(Cc3nccs3)C2)C1.O=C(O)C(F)(F)F (stereo not given) | 1.287%
Cc1noc(C)c1-c1nc(C2CCCN(C(=O)CCN)C2)ccc1CO (stereo not given) | 106.6%
Cc1nn(C)c(C)c1CCC(=O)N1CCc2sccc2C1 | 7.197%
O=C(O)C(F)(F)F.c1ccc(CN2CCc3ncnc(-c4ccoc4)c3CC2)nc1 | -8.699%
COc1ccc2c(C)c(C(=O)NCC3CN(S(C)(=O)=O)CCO3)oc2c1 (stereo not given) | -45.67%
CC(C)NC(=O)N1CCC(c2nnc3ccc(C(=O)N(C)C)cn23)C1 (stereo not given) | 2.89%
CC(CN1CCOCC1)OC(=O)c1cccc2cn[nH]c12 (stereo not given) | -3.971%
CN(C)[C@@H]1CCN(c2ncccn2)[C@H]1Cc1ccccc1 | -9.311%
O=C(NCCNS(=O)(=O)c1cccc(Cl)c1)C1CCCO1 (stereo not given) | -1.895%
CC(C)(C)C(=O)c1ccsc1NC(=O)CCNC(=O)c1ccco1 | -2.755%
CN(C)CCOc1ccccc1N1CCN(C(=O)C(C)(C)C#N)CC1 | 12.48%
COCc1noc(-c2ccc(N(C)Cc3ncccc3C)nc2)n1 | 79.04%
c1ccc2c(N3CCSCC3)cnnc2c1 | -7.227%
CCn1nc(C)c(CCn2ccnc2-c2cc3n(n2)CCCNC3)c1C | -7.012%
OCCC1CN(c2ncnc3[nH]cnc23)CCN1Cc1ccccc1 (stereo not given) | -15.48%
O=C(c1cn(CC(=O)N2CCCCCC2)c2ccccc12)C1CC1 | -6.817%
CN(C)C(=O)NCc1cc2n(n1)CCCN(CC1CCCNC1)C2 (stereo not given) | -1.604%
COc1cccc(N2CCN(CCC(=O)NC3CCCCC3)CC2)c1 | 105.3%

Structure (SMILES) | Percent Effect
O=C1CCC(C(=O)NCCOc2ccccc2-c2ccccc2)CN1 (stereo not given) | 30.95%
Cn1cccc1C(=O)Nc1cc(F)ccc1OCC1CCCO1 (stereo not given) | -3.687%
Cc1ccccc1Cc1nc(CSc2nnc(N)n2C2CC2)no1 | 8.42%
CCn1ccnc1CN(C)c1cc(N(C)C)ncn1 | 12.61%
CCN(CC)c1ccc(C(=O)NCC2(C(N)=O)CCOCC2)cn1 | -5.685%
CCOCc1cccc(NC(=O)C2COCCO2)c1 (stereo not given) | 8.112%
O=C(O)c1cc(-c2ccoc2)cc(S(=O)(=O)N2CCSCC2)c1 | 11.83%
O=C(NC(CC(F)(F)F)c1ccc(Cl)cc1)c1nc(=O)[nH][nH]1 (stereo not given) | -2.983%
CCOc1ncnc2c1CCN(C(=O)c1ccncc1F)CC2.O=C(O)C(F)(F)F | -6.025%
CC(C)CC(C)NCc1cccnc1N1CCN(c2ccccn2)CC1 (stereo not given) | -4.161%
CC(C)c1noc(-c2ccc(N(C)C3CCOCC3)nc2)n1 | 4.725%
O=C(NCCc1cccnc1)c1ccc2nccn2c1 | -5.38%
O=C(CCn1ccc(=O)[nH]c1=O)N1CCC(Oc2ncccc2Cl)CC1 | 8.092%
CC(=O)N1N=C(c2ccccc2)OC1C(=O)NCCc1cccc(F)c1 (stereo not given) | 137.5%
CC(C)Cc1nc(CN(C)CCOc2ccc(F)cc2)no1 | 5.016%
CO[C@H]1CN(C(=O)c2ccc(-c3ccccc3)[nH]2)CC[C@H]1N | 104.8%
Cc1c(C2CC2)n[nH]c1NC(=O)C1CCCN(C(=O)NCC(C)C)C1 (stereo not given) | 117.7%
CSCC(C)(O)CNC(=O)c1ccc(F)cc1Br (stereo not given) | -10.01%
CC(C)Cc1nc(OCC(=O)O)c(C#N)c2c1CCC2 | -8.981%
O=C(O)C(F)(F)F.O=S(=O)(C1CC1)N1CC[C@@H](OCC2CC2)[C@@H]1Cc1ccncc1 | -7.9%
CCOC(=O)[C@]12CCCN(Cc3cccs3)C[C@H]1CN(CC(C)C)C2.O=C(O)C(F)(F)F.O=C(O)C(F)(F)F | 98.32%
Cc1ccc(-c2ncc(CN3CCN(C(=O)N(C)C)CC3)s2)o1 | 25.76%
CC(C)c1nc(CN(C)C(=O)C2CC(=O)N(Cc3ccncc3)C2)cs1 (stereo not given) | 6.051%
CC(=O)c1ccc(-c2cnn(CC(=O)Nc3cc(C)nn3C)c2)nc1 | 2.251%
CCc1cc(N(C)Cc2noc(C(C)C)n2)nc(N2CCOCC2)n1 | -7.429%

From ChEMBL document CHEMBL3988442, “University of Dundee, Small-Polar-MMV Screening Library” (2021)
